# Screening data: PubChem BioAssay, National Center for Advancing Translational Sciences (NCATS)
# DT40 TDP1 no CPT: qHTS for Inhibitors of human tyrosyl-DNA phosphodiesterase 1 (TDP1): qHTS in cells in absence of CPT | DT40 Tdp1-/- hTDP1 cells, no CPT, ATP luminescence, 48 h | Potency, µM (titrated, usually from 46.2 µM), without a hit: top-dose activity change, negative = growth inhibition, most hits filed as inhibitors | 15% of 420,000 active; also: % is scaled to controls: 0 for no effect and ±100 for the full control effect; nearly all actives have a fitted effect of over 55% in size
#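 Cells were dispensed at 400 per well, compounds added by pin tool, plates incubated ≥48 hr at 37 °C, then CellTiter-Glo added for 30 min at room temperature before luminescence reading. Line: DT40 Tdp1-/- complemented with hTDP1; camptothecin omitted.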
# TDP1 cell CPT: DT40-hTDP1 cell growth loss with CPT. chicken DT40 Tdp1-/-;hTDP1 cells + 20 nM CPT, ATP luminescence, 48 h. Potency, µM (doses to about 46.2 µM), without a hit: top-dose activity change, negative = growth inhibition, most hits filed as inhibitors. 12% of 420,000 active; also: % is scaled to controls: 0 for no effect and ±100 for the full control effect; nearly all actives have a fitted effect of over 55% in size
#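 Chicken DT40 Tdp1-/- cells stably complemented with human TDP1 were seeded at 400 cells/well in medium containing 20 nM camptothecin, exposed to pin-transferred compounds, and grown at 37 °C for at least 48 hr. Viability was read as ATP luminescence.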
# ClpP mod: qHTS Assay for Activators of ClpP; purified B. subtilis ClpP, FRET peptide cleavage, 20 min; Potency, µM (titrated, usually from 57.5 µM), inactives show at the top dose activity change, negative = active; 1.9% of 340,000 active; AID 651965, 2013; active = well fitted falling curve with a large enough effect; inconclusive = small, poorly fitted or top-dose-only effect; inactive = no such curve, though single readings can be large or run the other way; also: the source files actives as falling curves though it sought activators and does not explain the sign; nearly all actives have a fitted effect of over 65% in size
# Target sequence (P80244 whole entry, looked up): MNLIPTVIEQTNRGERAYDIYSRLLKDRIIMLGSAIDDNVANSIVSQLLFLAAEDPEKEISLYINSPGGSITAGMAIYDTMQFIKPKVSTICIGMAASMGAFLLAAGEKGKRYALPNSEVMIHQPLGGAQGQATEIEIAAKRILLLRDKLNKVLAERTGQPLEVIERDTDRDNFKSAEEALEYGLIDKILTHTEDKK
#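 FRET quenching reversal measured ClpP activation: 10 microg/mL B. subtilis ClpP at pH 8 with the FRET-FV decapeptide, read at 430 nm after 320 nm excitation. The 20-min minus 0-min signal was scaled between DMSO/no-enzyme wells and ADEP (5.8 microM final).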
# TDP1 block: TDP1 (human) enzyme inhibition | Q9NUW8 | recombinant TDP1, AlphaScreen DNA substrate cleavage | Potency, µM (top dose mostly 130 µM), for inactives: at the highest dose activity change, negative = inhibition, actives largely listed as inhibitors | 0.28% of 350,000 active; also: % is scaled to controls: 0 for no effect and ±100 for the full control effect; nearly all actives have a fitted effect of over 40% in size
#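 Recombinant E. coli-expressed Tdp1 (1 nM) preincubated with compound 15 min at RT, then 5'-biotin/3'-phosphotyrosine-FITC DNA substrate (15 nM) added for 5 min. AlphaScreen beads (10 ug/ml) added, 10 min RT; tyrosine-FITC cleavage read as signal loss.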
# Starred values were filed as active, the others as inactive; ? = inconclusive; . = not tested or not shown; [ ] = remark or other dose. Only some compounds are listed: those with a hit (about 17% of all), similar ones and a draw of the others. Unless noted, calls follow the shape of the dose curve; as a rule, active = well fitted curve in the direction sought with a large enough effect; inconclusive = small, poorly fitted or top-dose-only effect, or another doubt; inactive = no such curve, though single readings can be large; an effect the other way counts as inactive or inconclusive. Potency is read from the fitted curve at half-maximal effect.
SMILES,DT40 TDP1 no CPT,TDP1 cell CPT,ClpP mod,TDP1 block
COc1ccc(-c2cc(C(=O)Nc3cc(C)on3)c3ccccc3n2)c(OC)c1,9.2µM*,11.6µM*,-17.7%,0.6%
COc1ccccc1CCNC(=O)C(C)Sc1nc(-c2ccccc2)cc(C(F)(F)F)n1 (centres undefined),14.6µM*,16.4µM*,0.0%,2.1%
Cc1ccc(NC(=O)c2ccc(NCCN)c([N+](=O)[O-])c2)cc1,?,?,-3.8%,6.7%
Cn1c(CCN2CCN(c3ccccn3)CC2)nc2cc(NC(=O)COc3ccc(Cl)cc3)ccc21,4.11µM*,18.4µM*,0.8%,4.9%
Cc1ccc(Cl)cc1NC(=S)NCc1cccn1C,18.4µM*,?,1.1%,8.2%
COCc1c(C(=O)NCC2CCCN(C)C2)cnn1-c1ncc2c(n1)-c1ccccc1CCC2 (centres undefined),-9.5%,11.0%[9.04 µM],.,.
CCN(CC)C(=O)Nc1ccc(OCC(O)CNC(C)(C)C)c(C(C)=O)c1 (centres undefined),-9.6%,1.7%,.,.
COc1ccccc1OCCn1c(CCNC(=O)C2CCCCC2)nc2ccccc21,?,?,2.7%,-4.8%
Cc1cccc(OCCC(=O)Nc2ccc(S(=O)(=O)N3CCCC3)cc2)c1,?,?,1.0%,-1.1%
CCCCN(CC)CCCNC(=O)c1ccc(CS(=O)(=O)c2ccccc2C)o1,24.1%,-3.9%,1.0%,.
O=C(NC(NNc1ccc([N+](=O)[O-])cc1)(C(F)(F)F)C(F)(F)F)c1ccc(F)cc1,18.4µM*,23.1µM*,0.8%,5.5%
CCCCNC(=O)C1(C)CCN1C(=O)c1ccc(C)c(F)c1 (centres undefined),-0.3%,-5.0%,2.2%,.
COc1ccc(C(=O)N/N=C(\c2ccccc2)c2ccccn2)cc1,2.59µM*,2.91µM*,2.1%,10.1%
CCn1c(CSCc2ccc(C)cc2)nnc1SCC(=O)N1CCN(c2ccccc2)CC1,20.6µM*,-51.9%,-1.5%,6.1%
CCCCCCCCNc1ccc(/C=C/c2ccnc3ccccc23)cc1,?,?,0.5%,.
Oc1ccc(C[C@H]2CN([C@@H](Cc3ccc(O)cc3)CN3CCC[C@@H]3CN3C(=S)NC[C@@H]3Cc3ccccc3)C(=S)N2CCc2ccccc2)cc1,10.3µM*,9.2µM*,-4.0%,.
COc1ccc(CNC(=O)C2CCCN2CCc2ccccc2)cc1OC (centres undefined),?,?,.,-2.3%
COc1ccc(Cc2nc3ccccc3n2Cc2ccccc2F)cc1,?,?,-2.7%,-2.5%
CCCc1nc2ccc(C)cn2c1Cc1ccc(C)cc1,18.4µM*,20.6µM*,5.2%,.
COc1ccc(N2CC(NC(=O)c3ccco3)CC2=O)cc1OC (centres undefined),-2.1%,-17.0%,-2.9%,5.2%
CC1Nc2ncnc(N3CCc4ccccc4C3)c2N(Cc2ccc(Br)cc2)C1=O (centres undefined),23.1µM*,16.4µM*,-0.3%,1.9%
CCCCNC(=O)Nc1nnc(-c2ccccc2)o1,-3.8%,-29.8%,14.1µM*,7.9%
CN(C)c1ncc2nc(-c3ccccc3)c(=O)n(-c3ccccc3)c2n1,8.6%,6.0%,.,.
Cc1ccc2nc(-c3c[nH]c4ccccc34)c(Nc3ccccc3C)n2c1,3.26µM*,16.4µM*,?,6.4%
COC(=O)C1(C(=O)OC)C[C@H](/C=C/c2ccccc2)N(Cc2ccccc2OC)[C@@H]1c1cccs1,23.1µM*,25.9µM*,-4.1%,.
SMILES,DT40 TDP1 no CPT,TDP1 cell CPT,ClpP mod,TDP1 block
O=C(Nc1cccc(Cl)c1)c1cc2c(=O)[nH]c3ccccc3c2s1,-17.5%,-1.4%,-21.3%,2.3%
Cc1nn(-c2ccccc2)c(Oc2ccccc2)c1C=O,13µM*,16.4µM*,-4.8%,0.6%
COc1ccc(OC)c(NC(=O)N2CCC(CN3CCCCC3)CC2)c1,-11.1%,1.9%,-0.2%,-1.2%
CC(CNC(=O)CCCn1c(=O)c2cccn2c2ccccc21)c1ccccc1 (centres undefined),?,?,-14.0%,-2.6%
COCCNc1nc(-c2ccc(Cl)cc2C)c2sccc2n1,?,?,4.8%,.
CCCC[C@@H]1CNC(=O)C(=O)N1CCCCC1CCCCC1,?,?,-6.6%,.
Cc1cccc(C)c1NC(=O)Cn1c(=O)c2cccn2c2ccccc21,-8.8%,?,-7.1%,-5.7%
CCOc1ccc(-n2c(SCc3ccc([N+](=O)[O-])cc3)nnc2-c2ccc(OC)cc2)cc1,29.1µM*,18.4µM*,2.3%,13.5%
CCOC(=O)CC1c2cc(OCC)c(OCC)cc2CCN1C(=O)Nc1cccc(Cl)c1 (centres undefined),16.4µM*,?,-0.6%,-2.6%
Cc1ccccc1C(=O)N(C)[C@H]1C[C@H]2c3[nH]c4ccccc4c3CCN2C(=O)[C@H]1[C@H](C)O,20.6µM*,?,-5.2%,.
COc1cccc(C(=O)Nc2ccccc2C(=O)OCc2cc(=O)n3c4c(sc3n2)CCCC4)c1,16.4µM*,?,-15.9%,-1.2%
Cc1c(C(=O)N(Cc2ccccc2)C2CCS(=O)(=O)C2)oc2ccccc12 (centres undefined),20.6µM*,?,-1.0%,.
CC(C)(C)OC(=O)N1CCN(c2nc(-c3cccs3)nc3ccccc23)CC1,8.91µM*,12.6µM*,-10.0%,-0.6%
O=C1C(Oc2ccccc2)C(c2ccc3c(c2)OCO3)N1CCc1ccc(F)cc1 (centres undefined),?,-27.1%,1.1%,-2.3%
CCCn1c(/C=N/Nc2nc3ccccc3[nH]2)nc2ccccc21,?,?,-1.4%,13.7%
Cc1ccc(CNC(=O)c2ccc(Cn3c(=O)c4ccccc4n(CC(=O)Nc4c(C)cc(C)cc4C)c3=O)cc2)cc1,4.61µM*,6.51µM*,-5.0%,0.0%
Fc1ccc(NC(=S)Nc2ccc(Cl)cc2)cc1,23.1µM*,?,.,6.0%
O=C(Cc1ccccc1)Nc1sc2c(c1C(=O)Nc1cccc(Cl)c1)CCCC2,.,.,.,0.0%
CN(C)c1ccc(N=Nc2ccc3ncccc3c2)cc1,-27.0%,-13.8%,.,.
